Source: PubChem BioAssay (NCI)
The panel holds about 83,000 compounds, 20% with a hit somewhere; the sample as a whole holds those more often.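 Single-dose data. Exposure time 48 hours. Values below 10 considered active.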 Activity calls are given as the source filed them.

test system: MDA-MB-468 breast; experiment: NCI-60 one-dose screen, 48 h (100 = growth as untreated, 0 = no growth, -100 = all killed); details: 10 µM unless noted

SMILES	growth
CCOC(=O)c1ccc2c(c1)nc(-c1ccccc1)n2C1CCCCC1	118% (inactive)
O=C1C2C(c3cccs3)C=C(c3ccc(Cl)cc3)N2C(=S)N1c1ccccc1 (stereo unspecified)	79.7% (inactive)
Cc1ccccc1COc1ccc(-c2ccnn2-c2ccc(Cl)cc2)cc1	41.1% (inactive)
Nc1n[nH]c(=S)n1-c1ccc(Cl)cc1	97.5% (inactive)
CCOC(=O)C1=C(C)N=C2SC=C(c3ccccc3)N2[C@H]1c1cn[nH]c1-c1ccc(Cl)cc1	22.4% (inactive)
CCOC(=O)C(=O)C=P(c1ccccc1)(c1ccccc1)c1ccccc1	114% (inactive)
O=C(O)CCCN1C(=O)/C(=C/c2cn(-c3ccccc3)nc2-c2ccc([N+](=O)[O-])cc2)SC1=S	73.5% (inactive)
NC(N)=Nc1ccc(Oc2cccc(NC(N)=Nc3ccc(I)cc3F)c2)cc1	35.5% (inactive)
N#Cc1cccc(C2C3=C(COC3=O)N(CCO)c3cc4c(cc32)CCC4)c1 (stereo unspecified)	3.97% (active)
CC[C@H](Nc1ncnc2nc[nH]c12)c1nc2cccc(NCc3ccc(C(=O)NO)o3)c2c(=O)n1-c1ccccc1	84.7% (inactive)
SCc1ccc(CS)cc1	111% (inactive)
O=C1NC(=O)c2ncccc21	93.8% (inactive)
COc1ccc(NC(=O)/C=C/c2ccc(NC(=O)N3CCCC3)cc2)cn1	116% (inactive)
CCOC(=O)C1CCc2c(ccc3ccccc23)N1CCC#N (stereo unspecified)	73.6% (inactive)
CCOC(=O)Cc1cnc(N/N=C(\C)c2cc3ccccc3o2)s1	99.8% (inactive)
O=C1Nc2ccc(F)cc2/C1=C/c1nc(-c2ccc(F)cc2)n2ccccc12	113% (inactive)
